SARS PLP yeast: qHTS of Yeast-based Assay for SARS-CoV PLP | S. cerevisiae expressing SARS-CoV PLpro, growth rescue | Potency, µM (series often up to 32.9 µM), actives largely listed as activators | hit rate 0.19% among 330,000; calls by dose curve; also: nearly all actives have a fitted effect of over 55% in size
HCV inhibitor: qHTS Assay for Inhibitors of Hepatitis C Virus (HCV) | Potency, µM (doses to about 41.8 µM), hits mostly inhibitors | hit rate 3.4% among 340,000 | Huh7.5.1 HCVcc-Cre infection, luciferase reporter, 44 h | AID 651820, 2012
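Seed cells (1,000/well) for 4 h; treat with compound and infect with HCVcc-Cre, moi about 0.5. Incubate 44 h, then detect luciferase activity.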
Sm TGR inh: qHTS Assay for the Inhibitors of Schistosoma Mansoni Peroxiredoxins | Schistosoma mansoni thioredoxin glutathione reductase (TGR), Q962Y6 | purified TGR, DTNB reduction, TNB absorbance 405 nm | Potency, µM (titrated, usually from 114 µM), actives largely listed as inhibitors | hit rate 3% among 360,000 | AID 485364, 2010; also: nearly all actives have a fitted effect of over 60% in size
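TGR 20 nM + NADPH 100 uM (dispensed conc.), cpd preinc 15 min RT; start with NADPH (500 uM addition) then DTNB (15 mM addition). Kinetic TNB absorbance, 405 nm filter. Four-parameter Hill fit across titration.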
Pf growth 96h: Primary qHTS for delayed death inhibitors of the malarial parasite plastid, 96 hour incubation; P. falciparum luciferase reporter growth, 96 h; Potency, µM (series often up to 28.7 µM), usual class: inhibitors; hit rate 6.9% among 320,000
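Delayed-death screen, second-generation endpoint: infected erythrocytes, 2% hematocrit, 0.05% parasitemia final; 96 hours at 37 C, 5% CO2; luciferase detection reagent; luminescence decrease equals reduced growth.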
HCMV antiviral: qHTS Assay for inhibitors of the human cytomegalovirus (HCMV) | HFF cells, HCMV-luciferase reporter, 72 h; hits give low values | activity change, negative = inhibition, % at 57.5 µM | hit rate 4.5% among 410,000 | AID 1259415, 2018; in the data active = activity change below about -60%; inconclusive = no clear call, values can overlap the other calls; inactive = above about -39%
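Two-dose cell screen: HFF monolayers treated with compounds and infected with luciferase-expressing HCMV at 1 PFU/cell, 72 h at 37C, then lysed for luciferase measurement.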
Pf growth 48h: Primary qHTS for delayed death inhibitors of the malarial parasite plastid, 48 hour incubation; P. falciparum luciferase growth in erythrocytes, 48 h; Potency, µM (doses to about 28.7 µM), most hits filed as inhibitors; hit rate 5.9% among 310,000; AID 504832, 2011
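Firefly luciferase activity from engineered P. falciparum reports growth; inhibitors lower the luminescent signal. Cultures contained 2% hematocrit erythrocytes at 0.1% final parasitemia.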
Hits are given with their value; 0 = inactive; ? = inconclusive; - = no result shown; [ ] = dose if it differs, or a comment. An excerpt weighted towards active compounds, which were near 15% of everything screened. Unless noted, calls follow the shape of the dose curve; as a rule, active = well fitted curve in the direction sought with a large enough effect; inconclusive = small, poorly fitted or top-dose-only effect, or another doubt; inactive = no such curve, though single readings can be large; an effect the other way counts as inactive or inconclusive.

SMILES	SARS PLP yeast	HCV inhibitor	Sm TGR inh	Pf growth 96h	HCMV antiviral	Pf growth 48h
COc1ccc(Cl)cc1NC(=O)c1c(-c2ccccc2)noc1C	0	?	0	0	0	0
O=C(Nc1cccc(S(=O)(=O)NC2=NCCCCC2)c1)c1ccc(Cl)cc1	0	?	0	?	-68	0
CSc1ccc(C(O)c2ncc(-c3ccccc3Cl)[nH]2)cc1 (stereo not given)	-	-	-	-	0	-
CC(=O)c1ccc(S(=O)(=O)N2CCN(C(=O)c3ccc(N)c([N+](=O)[O-])c3)CC2)cc1	0	0	0	?	0	?
O=C1c2cccc3c2[C@@H](CCC3)CN1[C@@H]1CN2CCC1CC2	-	-	-	0	-	12µM
O=C1OCCC1=COCCCCCCOC=C1CCOC1=O	-	-	-	-	0	-
O=C1C(Cc2cccc([N+](=O)[O-])c2)SC(=Nc2ccccc2)N1c1ccccc1 (stereo not given)	0	0	0	7.4µM	0	8.3µM
COc1cc(CN2C[C@@H](CO)O[C@@H](n3cnc4c(N(C)C)ncnc43)C2)cc(OC)c1OC	-	-	-	-	0	-
O=C(NCCc1ccccc1)c1nnc(Cc2cccc(F)c2)o1	-	-	0	-	0	-
Cc1cccc(NC(=O)CCSc2nnc(Cc3ccccc3)o2)c1	0	0	0	?	0	0
CCC(=O)N1CCN(c2ccnc3cc(Cl)ccc23)CC1	0	0	0	11.7µM	?	13.1µM
CC1(C(=O)NCc2ccc(C(F)(F)F)cc2)CCN1C1Cc2ccccc2C1 (stereo not given)	-	-	-	-	0	-
CC(C)N1CCN(Cc2cnc(N3CCCC3)s2)CC1CCO (stereo not given)	0	0	0	9.3µM	0	0
COc1ccc(-c2noc(CC(=O)N(C)c3cccc(C)c3)n2)cc1	-	-	0	-	0	-
Cc1ccc(NC(=O)N2CCCN(Cc3ccc(F)cc3)C2)cc1C	0	?	0	?	0	13µM
CC(C)CNC(=O)c1c(N)n(/N=C/c2cccnc2)c2nc3ccccc3nc12	0	0	0	3.3µM	-	0
O=c1nc(N2CCOCC2)nc(N/N=C/c2ccc3c(c2)OCO3)[nH]1	0	0	0	12µM	0	0
CC(=O)N1c2ccc(S(=O)(=O)N3CCC(C(=O)Nc4cc(C)ccn4)CC3)cc2CC1C (stereo not given)	0	?	0	?	-69	?
CCOc1ccc(-n2c(SCc3ccc([N+](=O)[O-])cc3)nnc2-c2ccc(OC)cc2)cc1	0	?	0	8.3µM	0	?
COc1ccc(N(CC(=O)Nc2ccc(S(=O)(=O)N3CCOCC3)cc2)S(=O)(=O)c2ccccc2)cc1	0	4µM	0	-	0	10µM
Cc1cc(N/N=C/c2c(O)ccc3ccccc23)nc(-c2ccccc2O)n1	?	?	0	?	0	6.6µM
CCOC(=O)N1CCN(C(=O)CC(C(=O)N2CCc3ccccc32)n2ccnc2)CC1 (stereo not given)	0	0	0	0	0	0.033µM
COc1ccccc1N1CCN(Cc2cc(=O)oc3cc(C)ccc23)CC1	-	-	-	-	0	-
Cc1ccc(S(=O)(=O)N2CCCCC2)cc1NC(=O)c1ccncc1	0	0	0	?	0	0
Cc1ccc(C)c(S(=O)(=O)NCc2ccc(C(=O)NCc3ccco3)cc2)c1	0	0	?	9.28µM	0	?
SMILES	SARS PLP yeast	HCV inhibitor	Sm TGR inh	Pf growth 96h	HCMV antiviral	Pf growth 48h
Cn1c(SCc2ccc(C#N)cc2)nnc1-c1ccncc1	0	0	0	0	0	0
C=CCn1c(NS(=O)(=O)c2ccccc2)c(S(=O)(=O)c2ccc(C)cc2)c2nc3ccccc3nc21	?	0	?	?	0	3.3µM
CCOc1ccc(N(C)S(=O)(=O)c2ccc(C)c(C(=O)NCc3ccccc3OC)c2)cc1	0	?	0	9.3µM	0	12µM
O=C(CSc1nnc(Nc2ccccc2)s1)NCc1ccco1	0	0	?	?	0	0
N=c1c(C(=O)NCc2ccc(F)cc2)cc2c(=O)n3ccccc3nc2n1CC1CCCO1 (stereo not given)	0	?	0	0[5.75 µM]	0	11.7µM
COc1cc(OC)c2c(-c3ccccc3)cc(=O)oc2c1C(CC(=O)N1CCCC1)c1ccc2c(c1)OCO2 (stereo not given)	0	?	0	?	0	9.3µM
Cc1nc(NC(=O)CSC2=NCCS2)sc1C(=O)N(C)C	0	0	0	?	0	?
CCC(C)NC(=O)c1c(N)n(/N=C/c2cccnc2)c2nc3ccccc3nc12 (stereo not given)	0	14µM	0	?	0	?
CN1c2ccccc2-c2nc3ccccc3n2C1c1ccccn1 (stereo not given)	0	0	0	-	0	9.28µM
COc1ccccc1OCCCn1cc(C(=O)c2ccco2)c2ccccc21	0	11.2µM	0	0[5.75 µM]	0	?
Cc1noc(C)c1COc1ccccc1C(=O)N1CCN(S(=O)(=O)c2ccccc2C(F)(F)F)CC1	0	0	0	?	0	15µM
Cn1nnc(NC(=O)/C=C/c2ccco2)n1	0	0	8.91µM	0	0	0
COC(=O)c1c(-c2ccc(F)cc2)noc1N	0	0	0	4.7µM	0	0
CC(=O)N1c2ccc(S(=O)(=O)NCC3CCC(C(=O)Nc4ccc(C)cc4)CC3)cc2CC1C (stereo not given)	-	-	0	-	0	-
COC(=O)c1cc(C(=O)OC)cc(N2C(=O)CC(NNC(=O)c3ccccc3Cl)C2=O)c1 (stereo not given)	0	0	0	0	0	0
O=C1C2CC=CCC2C(=O)N1c1ccc(NCCc2ccc(Cl)cc2)c([N+](=O)[O-])c1 (stereo not given)	0	0	0	0	0	0
CC(C)C[C@@H]1COc2cc(N3CCOCC3)ccc2S(=O)(=O)N1	-	-	-	-	0	-
CC1S/C(=N/N=C/c2ccco2)N(Cc2ccccc2)C1=O (stereo not given)	0	0	35.5µM	0	0	0
O=C(NCCn1cc(SCc2ccc(C(F)(F)F)cc2)c2ccccc21)c1ccccc1F	-	-	0	-	0	-
CCC(C)NC(=O)c1c(N)n(/N=C/c2ccccn2)c2nc3ccccc3nc12 (stereo not given)	0	?	0	0	?	0
O=c1c(N2CCN(c3cccc(Cl)c3)CC2)csc2ccc(Cl)cc12	-	-	0	-	0	-
COc1ccc2c(c1)c(=O)c(S(=O)(=O)c1ccc(Cl)cc1)cn2Cc1cc(C)ccc1C	-	-	0	-	0	-
CCOC(=O)/C=c1/s/c(=C/c2ccc3cc(OC)ccc3c2)c(=O)n1CC(=O)NCc1ccc2c(c1)OCO2	-	0	-	-	?	-
Cc1ccc(CN2CCSc3ccc(C(=O)NCCCN4CCN(C)CC4)cc32)cc1	0	?	0	?	0	15µM
CCOC(=O)Cn1ncn(-c2ccc(OC(F)(F)F)cc2)c1=O	0	0	0	?	0	0
